Assay results reported in ChEMBL document CHEMBL1961873, “Compounds: GSK PKIS; Assays: Nanosyn kinase panel” (2012).

Tests used:
[1] = biological target: Mast/stem cell growth factor receptor Kit (Homo sapiens) (UniProt P10721); settings: at 1 µM
[2] = tested on: Mast/stem cell growth factor receptor Kit (Homo sapiens), P10721 [D816V]; settings: at 0.1 µM
[3] = tested on: Mast/stem cell growth factor receptor Kit (Homo sapiens), P10721 [D816V]; settings: at 1 µM
[4] = tested on: Mast/stem cell growth factor receptor Kit (Homo sapiens), P10721 [T670I]; settings: at 0.1 µM
[5] = tested on: Mast/stem cell growth factor receptor Kit (Homo sapiens), P10721 [T670I]; settings: at 1 µM
[6] = tested on: Mast/stem cell growth factor receptor Kit (Homo sapiens), P10721 [V560G]; settings: at 0.1 µM
[7] = tested on: Mast/stem cell growth factor receptor Kit (Homo sapiens), P10721 [V560G]; settings: at 1 µM
[8] = biological target: Tyrosine-protein kinase Lck (Homo sapiens) (UniProt P06239); settings: at 0.1 µM
[9] = biological target: Tyrosine-protein kinase Lck (Homo sapiens) (UniProt P06239); settings: at 1 µM
[10] = biological target: Leukocyte tyrosine kinase receptor (Homo sapiens) (UniProt P29376); settings: at 0.1 µM
Chain of Leukocyte tyrosine kinase receptor (Homo sapiens) (P29376 whole entry): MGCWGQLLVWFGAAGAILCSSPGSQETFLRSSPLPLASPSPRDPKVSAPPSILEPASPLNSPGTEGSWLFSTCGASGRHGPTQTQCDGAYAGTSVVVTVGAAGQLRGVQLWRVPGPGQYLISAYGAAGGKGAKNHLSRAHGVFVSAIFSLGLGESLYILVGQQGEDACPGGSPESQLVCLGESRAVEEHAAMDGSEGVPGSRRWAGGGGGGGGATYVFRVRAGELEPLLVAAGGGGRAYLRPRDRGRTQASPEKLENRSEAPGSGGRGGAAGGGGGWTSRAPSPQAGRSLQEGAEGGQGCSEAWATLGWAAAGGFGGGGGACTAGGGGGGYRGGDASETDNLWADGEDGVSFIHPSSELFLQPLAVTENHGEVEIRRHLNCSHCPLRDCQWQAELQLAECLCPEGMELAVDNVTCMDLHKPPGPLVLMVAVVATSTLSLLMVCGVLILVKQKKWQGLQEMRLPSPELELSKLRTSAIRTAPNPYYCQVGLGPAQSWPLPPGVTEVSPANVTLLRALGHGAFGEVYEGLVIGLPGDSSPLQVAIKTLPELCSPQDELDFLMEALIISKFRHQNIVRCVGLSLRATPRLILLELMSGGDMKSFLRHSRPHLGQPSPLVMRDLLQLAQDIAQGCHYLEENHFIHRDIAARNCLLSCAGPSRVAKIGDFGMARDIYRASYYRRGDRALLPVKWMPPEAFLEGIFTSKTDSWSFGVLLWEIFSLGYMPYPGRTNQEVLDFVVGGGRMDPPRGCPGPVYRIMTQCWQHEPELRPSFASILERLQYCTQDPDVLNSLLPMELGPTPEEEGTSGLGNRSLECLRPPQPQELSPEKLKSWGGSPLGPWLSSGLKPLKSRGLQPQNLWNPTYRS

Chain of Mast/stem cell growth factor receptor Kit (Homo sapiens), P10721 [D816V] (P10721 whole entry D816V): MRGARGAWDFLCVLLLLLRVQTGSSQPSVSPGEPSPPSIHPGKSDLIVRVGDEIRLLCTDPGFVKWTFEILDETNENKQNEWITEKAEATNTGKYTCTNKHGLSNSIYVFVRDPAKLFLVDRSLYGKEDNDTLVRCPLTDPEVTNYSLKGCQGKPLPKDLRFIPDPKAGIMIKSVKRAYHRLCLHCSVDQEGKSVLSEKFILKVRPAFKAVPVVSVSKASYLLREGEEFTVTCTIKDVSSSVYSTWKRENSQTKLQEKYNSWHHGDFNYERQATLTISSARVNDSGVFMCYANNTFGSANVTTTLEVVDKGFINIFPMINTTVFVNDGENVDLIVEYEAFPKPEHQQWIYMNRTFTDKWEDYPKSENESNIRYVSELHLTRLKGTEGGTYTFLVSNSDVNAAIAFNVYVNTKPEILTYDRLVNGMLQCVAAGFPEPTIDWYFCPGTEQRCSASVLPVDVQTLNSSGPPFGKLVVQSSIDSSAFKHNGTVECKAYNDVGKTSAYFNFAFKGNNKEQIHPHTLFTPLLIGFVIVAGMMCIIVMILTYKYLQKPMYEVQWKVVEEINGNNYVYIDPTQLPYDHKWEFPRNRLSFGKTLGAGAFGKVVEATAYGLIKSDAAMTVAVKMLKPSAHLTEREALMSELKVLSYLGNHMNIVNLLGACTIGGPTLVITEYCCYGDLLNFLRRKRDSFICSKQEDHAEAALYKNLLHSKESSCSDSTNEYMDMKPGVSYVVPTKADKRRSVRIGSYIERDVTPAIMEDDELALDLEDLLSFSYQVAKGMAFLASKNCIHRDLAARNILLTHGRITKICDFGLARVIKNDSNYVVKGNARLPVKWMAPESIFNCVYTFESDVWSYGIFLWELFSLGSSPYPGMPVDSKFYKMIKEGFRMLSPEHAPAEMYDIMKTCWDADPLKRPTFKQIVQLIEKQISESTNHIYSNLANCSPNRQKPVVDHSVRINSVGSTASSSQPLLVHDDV
Chain of Mast/stem cell growth factor receptor Kit (Homo sapiens), P10721 [T670I] (P10721 whole entry T670I): as the sequence (P10721 whole entry D816V) above, with T670I, V816D counted along it
Chain of Mast/stem cell growth factor receptor Kit (Homo sapiens), P10721 [V560G] (P10721 whole entry V560G): as the sequence (P10721 whole entry D816V) above, with V560G, V816D counted along it
Chain of Tyrosine-protein kinase Lck (Homo sapiens) (P06239 2-509 limits assumed): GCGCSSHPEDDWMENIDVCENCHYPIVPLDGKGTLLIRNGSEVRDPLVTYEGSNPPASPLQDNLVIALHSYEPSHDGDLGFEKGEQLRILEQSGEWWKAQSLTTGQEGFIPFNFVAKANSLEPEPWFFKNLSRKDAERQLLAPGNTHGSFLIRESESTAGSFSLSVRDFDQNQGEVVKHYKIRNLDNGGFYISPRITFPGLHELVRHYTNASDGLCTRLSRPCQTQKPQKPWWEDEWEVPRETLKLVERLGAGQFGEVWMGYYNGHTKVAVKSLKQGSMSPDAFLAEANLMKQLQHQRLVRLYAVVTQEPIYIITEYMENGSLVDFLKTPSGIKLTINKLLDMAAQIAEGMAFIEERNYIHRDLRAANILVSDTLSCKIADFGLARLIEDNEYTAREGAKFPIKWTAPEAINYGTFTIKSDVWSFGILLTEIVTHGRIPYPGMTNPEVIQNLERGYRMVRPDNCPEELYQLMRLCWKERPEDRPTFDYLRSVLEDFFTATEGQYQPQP
Chain of Mast/stem cell growth factor receptor Kit (Homo sapiens) (P10721 whole entry): as the sequence (P10721 whole entry D816V) above, with V816D counted along it

Row | SMILES | inhibition [1] [%] | inhibition [2] [%] | inhibition [3] [%] | inhibition [4] [%] | inhibition [5] [%] | inhibition [6] [%] | inhibition [7] [%] | inhibition [8] [%] | inhibition [9] [%] | inhibition [10] [%]
1 | Cc1ccc(C(=O)NC2CCCCC2)cc1-c1ccc(C(=O)NCC2CC2)cc1 | 4.9 | 3.74 | 0.6 | 0.04 | 0.31 | 3.05 | 4.51 | 1.49 | 2.85 | 0.67
2 | COc1ccccc1Nc1ncc(-c2ccccc2)o1 | 98.2 | 4.74 | 6.9 | 17.8 | 77.7 | 31.5 | 85.5 | 4.55 | 9.64 | 3.5
3 | CCCN1CCC(Oc2cc(Nc3nc(Nc4cccc(F)c4C(N)=O)c4cc[nH]c4n3)c(OC)cc2Cl)CC1 | 2.77 | -2.42 | -0.61 | -1.82 | 3.06 | 5.14 | 6.37 | -0.28 | 4.94 | 16.4
4 | COC(=O)Nc1nc2cc(Oc3cccc(NC(=O)Nc4cc(C(F)(F)F)ccc4F)c3)ccc2[nH]1 | 48.2 | 1.96 | -0.67 | -2.55 | 2.17 | 4.04 | 38.8 | 1.15 | 10.5 | 0.06
5 | CS(=O)(=O)CCNCc1ccc(-c2ccc3ncnc(Nc4ccc(OCc5ccccc5)c(Cl)c4)c3c2)o1 | 1.79 | 0.03 | 2.97 | 1.42 | 1.36 | 7.05 | 1.37 | 1.77 | 9.7 | 0.32
6 | CCn1c(-c2nonc2N)nc2cncc(C(=O)N3CCNCC3)c21 | 7.52 | 4.16 | 4.92 | 2.72 | 3.08 | -3.45 | -0.74 | 3.56 | 5.67 | 5.18
7 | Fc1cccc(COc2ccc(Nc3ncnc4cc(-c5ccc[nH]5)sc34)cc2Cl)c1 | 2.05 | 0.67 | 1.62 | 1.82 | 2.49 | 0.61 | 1.53 | -1.91 | 2.29 | 2.11
8 | c1cnn2ncc(-c3ccnc(Nc4ccc5c(c4)OCCO5)n3)c2c1 | 106 | 3.21 | 9.72 | 49.2 | 93.3 | 38.1 | 83.5 | 3.28 | 9.06 | 6.2
9 | COc1cc2ncn(-c3cc(O[C@H](C)c4ccccc4Cl)c(C(N)=O)s3)c2cc1OC | 27.1 | 4.82 | 14.6 | 5.66 | 32.1 | 4.1 | 13.9 | 5.7 | 27.7 | 3.77
10 | CCn1c(-c2nonc2N)nc2c(C#CC(C)(C)O)nc(CN3CCCC3)cc21 | 0.93 | -0.84 | 1.18 | -0.82 | -3.13 | 1.79 | 4.31 | -0.53 | 1.3 | 0.56
11 | CC(C)=Cc1cccc2c1/C(=N/Nc1ccc(S(N)(=O)=O)cc1)C(=O)N2 | 67.5 | 2.15 | 4.23 | 5.7 | 52.1 | 4.73 | 10.1 | 3.66 | 14.7 | 1.87
12 | Cc1cc(O)cc(C)c1/C=C/c1cncc(-c2nn[nH]n2)c1 | 65.5 | 5.64 | 3.74 | 1.04 | 3.66 | -0.1 | 22.1 | 1.97 | 42.5 | 6.07
13 | CC1=C(C(=O)Nc2ccc3[nH]ncc3c2)C(c2ccc3ccccc3c2)CC(=O)N1 (stereo not given) | 7.55 | 0.15 | -0.63 | 1.53 | 2.53 | 1.45 | 2.17 | 21.1 | 64.3 | 2.82
14 | NS(=O)(=O)c1cccc(-c2ccc3c(NC(=O)C4CC4)n[nH]c3c2)c1 | 0.12 | 1.16 | 3.53 | -3.61 | -1.9 | 1.03 | 4.07 | -1.55 | 3.43 | 0.03
15 | CCn1c(-c2nonc2N)nc2cnc(Oc3cccc(NC(=O)c4ccc(OCCN5CCOCC5)cc4)c3)cc21 | 3.53 | 2.71 | -0.34 | 2.87 | 4.8 | -1.11 | 2.85 | 0.98 | 4.63 | 2.7
16 | Nc1nc(-c2ccccn2)c(-c2ccc3ncccc3n2)s1 | 3.6 | 3.62 | 4.08 | 4.81 | 3.16 | -2.5 | 2.06 | 0.48 | 0.19 | 2.47
17 | CCN1CCC(CC(=O)Nc2n[nH]c3nc(-c4cccs4)c(Br)cc23)CC1 | -0.08 | -1.28 | -0.19 | -3.78 | 0.16 | 3.05 | 2.07 | -1.7 | 4.73 | 0.15

Row | SMILES | inhibition [1] [%] | inhibition [2] [%] | inhibition [3] [%] | inhibition [4] [%] | inhibition [5] [%] | inhibition [6] [%] | inhibition [7] [%] | inhibition [8] [%] | inhibition [9] [%] | inhibition [10] [%]
18 | Fc1cccc(COc2ccc(Nc3ncnc4sc(-c5cccs5)cc34)cc2Cl)c1 | 6.67 | 4.5 | 1.72 | 1.75 | 2.96 | 4.3 | 2.12 | 0.99 | 3.56 | -0.03
19 | CS(=O)(=O)Nc1ccc(N/C=C2\C(=O)Nc3ccccc32)cc1 | 86.6 | -1.84 | -0.2 | 7.79 | 61.3 | 4.08 | 20.4 | -0.69 | 5.83 | 0.19
20 | COc1ccc2cc(-c3c(-c4ccncc4)nc(-c4ccc([S+](C)[O-])cc4)n3C)ccc2c1 (stereo not given) | -0.76 | 1.61 | 4.68 | -0.37 | -0.98 | 2.62 | 0.15 | 2.55 | 6.96 | 2.55
21 | COc1cccc(-n2ncc3c(N/N=C/c4cccc(F)c4)ncnc32)c1 | 14.1 | 4.05 | 1.87 | 2.67 | 7.07 | -0.18 | -1.44 | 7.82 | 40.9 | 0.92
22 | CS(=O)(=O)CCNCc1nc(-c2ccc3ncnc(Nc4ccc(F)c(Cl)c4)c3c2)cs1 | 5.11 | 3.12 | 2.42 | 1.78 | 2.83 | 10.4 | 10.7 | 3.91 | 20 | 2.39
23 | COc1cc2ncn(-c3cc(O[C@@H](C)c4ccccc4Cl)c(C(N)=O)s3)c2cc1OC | 11.9 | 3.28 | 6.34 | 3.02 | 5.54 | 4.09 | 3.09 | 4.64 | 19.6 | 3.53
24 | O=C1NC(=O)C(c2ccccc2Cl)=C1Nc1cccc(O)c1 | 0.62 | 2.13 | 2.69 | -1.05 | -0.04 | 0.38 | 1.68 | 2.08 | 5.21 | 0.86
25 | COc1ccc(COc2ccc(Cc3cnc(N)nc3N)cc2OC)cc1 | 7.39 | -2.58 | -2.51 | -2.93 | -3.14 | 5.62 | 8.16 | 0.03 | 2.78 | -1.03
26 | COc1ccc(-c2ccncc2)cc1C(N)=O | 8.81 | 5.33 | 6.29 | 2.7 | 5.32 | -1.34 | -1.88 | 3.42 | 4.47 | 5.46
27 | CS(=O)(=O)CCNCc1ccc(-c2ccc3ncnc(Nc4ccc(OCc5cccc(F)c5)c(C(F)(F)F)c4)c3c2)o1 | 4.6 | 5.18 | 2.67 | 4.9 | 4.53 | -3.52 | -0.7 | 1.82 | 3.95 | 3.59
28 | CCCN1CCC=C(c2ccc(Nc3nc(Nc4ccccc4C(N)=O)c4cc[nH]c4n3)c(C)c2)C1 | 11.6 | 7.12 | 3.39 | 4.53 | 0.85 | -4.87 | -3.21 | 4.63 | 7.36 | 79.4
29 | CC(=O)Nc1cccc(C#Cc2cncnc2Nc2ccc(OCc3cccc(F)c3)c(Cl)c2)n1 | 2.11 | -0.94 | 3.5 | -1.12 | 0.59 | 2.08 | 4.22 | 1.9 | 1.84 | -0.61
30 | N#Cc1c(NC(=O)c2cccc3ccccc23)sc2c1CCCC2 | 0.84 | 1.1 | 2.67 | 2.84 | 1.87 | -1.27 | 3.59 | 2.98 | 4.35 | 2.58
31 | CN(C)c1cc2c(Nc3ccc4nc(Cc5ccccc5)[nH]c4c3)ncnc2cn1 | 19.2 | 7.07 | 7.56 | 2.88 | 6.63 | 1.39 | 7.78 | 7.36 | 33 | 6.47
32 | COc1cc(C)c(NC(=O)CN(C)C)cc1Nc1nc(Nc2cccc(F)c2C(N)=O)c2cc[nH]c2n1 | 4.07 | 2.88 | 1.48 | 0.3 | 0.56 | 0.02 | 0.48 | 1.38 | 1.74 | 92.9
33 | Cc1ccc(NC(=O)c2ccnc(N3CCCC3)c2)cc1-c1ccc(C(=O)NCC2CC2)cc1 | 2.92 | 2.61 | 7.08 | 2.54 | 3.2 | 0.26 | 1.23 | -3.71 | 1.56 | 2.27
